According to PubChem BioAssay (EPA / NIEHS):
“And” between values parts separate entries of the source, which are not always exact repeats. Identical values can stand only once. More than one record can exist for a structure, and the calls need not agree. The source made the active and inactive calls. How the source made its calls: active means hit-call score of the fitted dose curve at least 0.9, where 1 is the maximum; inactive means score below 0.9.

Tests used:
[1] = BSK_CASM3C_SRB: Viability Assessment in the BioMAP Diversity Plus: CASM3C Assay (AID 2283050); conditions: primary human coronary artery smooth muscle cells
[2] = read-out: Thrombomodulin, THBD (gene 7056); experiment: BSK_CASM3C_Thrombomodulin: BioMAP Diversity Plus: CASM3C Assay for Thrombomodulin Biomarker Activity (AID 2283051); conditions: primary human coronary artery smooth muscle cells; actives raise or lower the signal;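 further: thrombomodulin protein level measured by ELISA 24 h after dosing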
[3] = read-out: Tissue Factor, F3 (gene 2152); experiment: BSK_CASM3C_TissueFactor: BioMAP Diversity Plus: CASM3C Assay for Tissue Factor Biomarker Activity (AID 2283052); conditions: primary human coronary artery smooth muscle cells; actives raise or lower the signal;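 further: cell surface tissue factor protein level read by ELISA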
[4] = read-out: Interferon-gamma inducible Protein 10 (IP10), CXCL10 (gene 3627); experiment: BSK_hDFCGF_IP10: BioMAP Diversity Plus: hDFCGF Assay for Interferon-gamma inducible Protein 10 (IP10) Biomarker Activity (AID 2283053); conditions: primary human foreskin fibroblasts; actives raise or lower the signal
Method in brief: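 IP-10 levels, quantified by ELISA, are taken from human foreskin fibroblast cultures 24 h after chemical treatment, with DMSO serving as negative control and baseline for bidirectional analysis.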

[5] = read-out: Urokinase-type plasminogen activator receptor (uPAR), PLAUR (gene 5329); experiment: BSK_CASM3C_uPAR: BioMAP Diversity Plus: CASM3C Assay for Urokinase-type plasminogen activator receptor (uPAR) Biomarker Activity (AID 2283054); conditions: primary human coronary artery smooth muscle cells; actives raise or lower the signal;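 further: cell-surface uPAR protein level quantified by ELISA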
[6] = read-out: Vascular cell adhesion molecule 1 (VCAM1), VCAM1 (gene 7412); experiment: BSK_CASM3C_VCAM1: BioMAP Diversity Plus: CASM3C Assay for Vascular cell adhesion molecule 1 (VCAM1) Biomarker Activity (AID 2283055); conditions: primary human coronary artery smooth muscle cells; actives raise or lower the signal;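 further: VCAM-1 protein level quantified by ELISA on the cells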
[7] = read-out: Collagen III, COL3A1 (gene 1281); experiment: BSK_hDFCGF_CollagenIII: BioMAP Diversity Plus: hDFCGF Assay for Collagen III Biomarker Activity (AID 2283056); conditions: primary human foreskin fibroblasts; actives raise or lower the signal
Method in brief: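 hDFCGF primary human dermal fibroblasts; 24 h chemical exposure; collagen III by ELISA; bidirectional curve fit vs DMSO baseline (gain or loss of signal).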

[8] = read-out: Epidermal growth factor receptor (EGFR), EGFR (gene 1956); experiment: BSK_hDFCGF_EGFR: BioMAP Diversity Plus: hDFCGF Assay for Epidermal growth factor receptor (EGFR) Biomarker Activity (AID 2283057); conditions: primary human foreskin fibroblasts; actives raise or lower the signal
Method in brief: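 Measured by ELISA: EGFR levels on primary human foreskin fibroblasts 24 h after chemical treatment, analysed relative to DMSO with bidirectional fitting.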

[9] = read-out: Interleukin-8 (IL8), CXCL8 (gene 3576); experiment: BSK_hDFCGF_IL8: BioMAP Diversity Plus: hDFCGF Assay for Interleukin-8 (IL8) Biomarker Activity (AID 2283058); conditions: primary human foreskin fibroblasts; actives raise or lower the signal
Method in brief: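 ELISA read-out of IL-8 from primary human foreskin fibroblast cultures taken 24 h after dosing; values are bidirectional fits relative to DMSO vehicle.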

[10] = BSK_hDFCGF_Proliferation: Cell Proliferation Assessment in the BioMAP Diversity Plus: hDFCGF Assay (AID 2283059); conditions: primary human foreskin fibroblasts;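 further: curves fitted for both rise and fall of signal versus DMSO baseline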
Method in brief: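 Sub-confluent human foreskin fibroblast cultures receive test chemical […]. Relative cell number is quantified by sulforhodamine B staining (0.1%, after 10% TCA fixation) at 560 nm, with bidirectional fitting referenced to DMSO.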

[11] = read-out: Macrophage colony-stimulating factor (MCSF), CSF1 (gene 1435); experiment: BSK_hDFCGF_MCSF: BioMAP Diversity Plus: hDFCGF Assay for Macrophage colony-stimulating factor (MCSF) Biomarker Activity (AID 2283060); conditions: primary human foreskin fibroblasts; actives raise or lower the signal
Method in brief: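 ELISA read-out of M-CSF in human dermal foreskin fibroblast cultures, 24 h after chemical dosing; gain or loss of signal fitted bidirectionally relative to DMSO baseline.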

[12] = BSK_hDFCGF_SRB: Viability Assessment in the BioMAP Diversity Plus: hDFCGF Assay (AID 2283061); conditions: primary human foreskin fibroblasts;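 further: cells exposed to compound for 24 h before the read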
Method in brief: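 Primary human foreskin fibroblasts; 24 h post-dose; fixed 10% TCA, stained 0.1% SRB, A560 read; total protein as overt cytotoxicity measure; curves fit bidirectionally vs DMSO control.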

[13] = read-out: TIMP metallopeptidase inhibitor 1 (TIMP1), TIMP1 (gene 7076); experiment: BSK_hDFCGF_TIMP1: BioMAP Diversity Plus: hDFCGF Assay for TIMP metallopeptidase inhibitor 1 (TIMP1) Biomarker Activity (AID 2283062); conditions: primary human foreskin fibroblasts; actives raise or lower the signal
Method in brief: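 ELISA readout of TIMP-1 from human dermal foreskin fibroblast cultures 24 h post-dosing. Curves were fitted in both directions against DMSO baseline, with SRB total-protein staining in parallel cultures as a cytotoxicity check.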

[14] = read-out: Monokine induced gamma interferon (MIG), CXCL9 (gene 4283); experiment: BSK_hDFCGF_MIG: BioMAP Diversity Plus: hDFCGF Assay for Monokine induced gamma interferon (MIG) Biomarker Activity (AID 2283063); conditions: primary human foreskin fibroblasts; actives raise or lower the signal
Method in brief: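 Fibroblasts (human foreskin, primary) dosed, 24 h, MIG by ELISA; fit bidirectional vs DMSO.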

[15] = read-out: Matrix Metallopeptidase 1 (MMP1), MMP1 (gene 4312); experiment: BSK_hDFCGF_MMP1: BioMAP Diversity Plus: hDFCGF Assay for Matrix Metallopeptidase 1 (MMP1) Biomarker Activity (AID 2283064); conditions: primary human foreskin fibroblasts; actives raise or lower the signal
Method in brief: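 Primary human foreskin fibroblasts in the hDFCGF system were dosed with test chemical, and MMP1 was measured by ELISA 24 h later. Values come from bidirectional curve fitting against the DMSO baseline.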

[16] = read-out: Plasminogen activator inhibitor-1 (PAI1), SERPINE1 (gene 5054); experiment: BSK_hDFCGF_PAI1: BioMAP Diversity Plus: hDFCGF Assay for Plasminogen activator inhibitor-1 (PAI1) Biomarker Activity (AID 2283066); conditions: primary human foreskin fibroblasts; actives raise or lower the signal
Method in brief: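 PAI-1 levels, determined by ELISA, served as the endpoint in human foreskin fibroblast cultures exposed to compound for 24 h, with DMSO as baseline.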

[17] = read-out: Intercellular Adhesion Molecule 1 (ICAM1), ICAM1 (gene 3383); experiment: BSK_KF3CT_ICAM1: BioMAP Diversity Plus: KF3CT Assay for Intercellular Adhesion Molecule 1 (ICAM1) Biomarker Activity (AID 2283067); conditions: primary human keratinocytes with fibroblasts; actives raise or lower the signal
Method in brief: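 ELISA readout of ICAM-1; KF3CT human skin co-culture (keratinocytes + foreskin fibroblasts), 24 h post-dose; gain/loss fit vs DMSO baseline.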

[18] = read-out: Interferon-gamma inducible Protein 10 (IP10), CXCL10 (gene 3627); experiment: BSK_KF3CT_IP10: BioMAP Diversity Plus: KF3CT Assay for Interferon-gamma inducible Protein 10 (IP10) Biomarker Activity (AID 2283068); conditions: primary human keratinocytes with fibroblasts; actives raise or lower the signal
Method in brief: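 ELISA read-out of IP-10 after 24 h chemical dosing of human skin primary co-culture (keratinocytes, foreskin fibroblasts). Gain or loss of signal relative to DMSO, bidirectional curve fit.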

[19] = BSK_KF3CT_SRB: Viability Assessment in the BioMAP Diversity Plus: KF3CT Assay (AID 2283069); conditions: primary human keratinocytes with fibroblasts;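 further: total protein by sulforhodamine B staining as a cytotoxicity measure; read 24 h after compound addition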
Method in brief: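 Human primary keratinocyte plus foreskin fibroblast co-culture exposed to chemicals for 24 h. Total protein measured by 0.1% sulforhodamine B staining after 10% TCA fixation, read at 560 nm; bidirectional fitting versus DMSO baseline.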

[20] = read-out: Vascular cell adhesion molecule 1 (VCAM1), VCAM1 (gene 7412); experiment: BSK_hDFCGF_VCAM1: BioMAP Diversity Plus: hDFCGF Assay for Vascular cell adhesion molecule 1 (VCAM1) Biomarker Activity (AID 2283065); conditions: primary human foreskin fibroblasts; actives raise or lower the signal;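 on AC50: VCAM-1 protein level quantified by ELISA after 24 h chemical exposure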
Method in brief: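 ELISA read-out of VCAM-1 on human skin fibroblasts, 24 h post-dose; gain or loss of signal fitted bidirectionally against DMSO baseline.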

Measured: AC50

OCC(F)(F)C(F)(F)C(F)(F)F
not listed: [20]
inactive: all other assays above

FC(F)(F)C(F)(F)C(F)(F)C(F)(F)C(F)(F)C(F)(F)CC1CO1 (stereo not drawn)
inactive: all assays above

CC(=O)Nc1ccc(N=Nc2cc(C)ccc2O)cc1
active: [4] 34.1 µM | [6] 9.54 µM | [11] 30.8 µM | [14] 33.8 µM | [15] 31 µM | [20] 30.2 µM | [17] 20 µM | [18] 34 µM
not listed: [10]
inactive: all other assays above

CCc1ccc(C(c2ccc(CC)cc2)C(Cl)Cl)cc1
inactive: [1] | [2] | [5] | [6] | [8] | [9] | [17]
active: [3] 5.97 µM | [4] 26.2 µM | [7] 20 µM | [10] 4.45 µM | [11] 26 µM | [12] 13.8 µM | [13] 20 µM | [14] 31.8 µM | [15] 30.1 µM | [16] 12.3 µM | [18] 13.6 µM | [19] 29.2 µM

O=C(O)C=C(C(F)(F)F)C(F)(F)F
active: [6] 12.5 µM and 5.23 µM | [13] 0.967 µM | [20] 13.1 µM and 22.2 µM | [16] 22.6 µM
inactive: [1] | [2] | [3] | [4] | [5] | [7] | [8] | [9] | [11] | [12] | [13] | [14] | [15] | [16] | [17] | [18] | [19]

FC(F)(I)C(F)(F)C(F)(F)C(F)(F)I
active: [1] 43.5 µM and 47.2 µM and 48.7 µM | [3] 30 µM and 40.4 µM | [4] 47.9 µM and 55.1 µM and 58.4 µM | [5] 47.2 µM and 43.9 µM and 54.4 µM | [6] 45.7 µM and 45.6 µM and 47.9 µM | [7] 30 µM and 44.1 µM and 39.5 µM | [11] 51.1 µM and 47.7 µM and 58.5 µM | [12] 46.3 µM and 52.7 µM and 54 µM | [13] 45.3 µM and 46.7 µM and 47.2 µM | [14] 50.1 µM and 46 µM and 54.4 µM | [15] 56.1 µM and 47.6 µM and 46.9 µM | [20] 50.3 µM and 57.2 µM and 46.4 µM | [16] 45.1 µM and 50.2 µM and 44.9 µM | [17] 45.5 µM and 46.4 µM and 46.6 µM | [18] 52.2 µM and 58.4 µM and 56.6 µM | [19] 52.6 µM and 51.1 µM and 58.7 µM
inactive: [2] | [3] | [8]

O=P(O)(O)OCCC(F)(F)C(F)(F)C(F)(F)C(F)(F)C(F)(F)C(F)(F)F
active: [4] 7.21 µM
inactive: [1] | [2] | [3] | [4] | [5] | [6] | [7] | [8] | [11] | [12] | [13] | [14] | [15] | [16] | [17] | [18] | [19]

O=C(O)C(F)(F)C(F)(F)C(F)(F)C(F)(F)F
not listed: [20]
inactive: all other assays above

FC(F)(F)C(F)(F)C(F)(F)C(F)(F)C(F)(F)C(F)(F)CCS
not listed: [10]
inactive: all other assays above
